High-throughput results as filed in PubChem BioAssay.
In the library only some 2.6% were active in any assay of this set; here they are far more common.
PKA-R2B act = activators of human PKA-R2B complex; P22694+P31323; PKA-R2B holoenzyme dissociation, Cy5-IP20 fluorescence polarization; R2B truncated from residue 108, S112A mutant; 0% DMSO only, 100% 113 µM cGMP; activation, % at 11.4 µM; actives 0.079% (n = 340,000); AID 504700;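 active = activation above a cutoff set at the mean over all compounds plus 3 SD, cut at about 18% in these data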;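 also: higher means more holoenzyme dissociation and a rise in polarization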
PAFAH1B3 FP inh = blocks human PAF acetylhydrolase 1B catalytic subunit 3 | Q15102 | recombinant PAFAH1B3, FP-rhodamine probe, fluorescence polarization | inhibition, % at 3.39 µM | actives 0.28% (n = 340,000);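 active = inhibition above the screen-wide average of all tested compounds plus 3 SD, cut at about 25% in these data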
Target sequence (Q15102 whole entry, looked up): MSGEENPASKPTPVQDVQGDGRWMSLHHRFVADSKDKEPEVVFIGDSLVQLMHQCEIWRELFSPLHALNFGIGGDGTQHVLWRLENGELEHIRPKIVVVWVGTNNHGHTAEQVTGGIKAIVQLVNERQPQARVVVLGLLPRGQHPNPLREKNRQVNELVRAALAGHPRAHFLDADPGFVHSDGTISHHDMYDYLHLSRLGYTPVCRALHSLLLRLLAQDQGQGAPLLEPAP
PKA-R1A act = activators of PKA-R1A complex; actives 0.083% (n = 340,000); PKA-R1A dissociation, Cy5-IP20 fluorescence polarization; scaled: DMSO 0%, 113 µM cGMP 100%; activation, % at 11.4 µM; AID 504707;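 active = percent activation above the mean of all tested compounds plus 3 SD, cut at about 19% in these data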;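 also: higher means more PKAc released from R1A so a rise in polarization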
PAFAH2 inh = PAFAH2 (human) inhibition; Q99487; recombinant PAFAH2, FP-rhodamine activity probe, fluorescence polarization; inhibition, % at 3.39 µM; actives 0.99% (n = 340,000); AID 492956;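 active = inhibition above the mean over all tested compounds plus 3 SD, cut at about 30% in these data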;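 also: inhibitors block probe labeling of enzyme so polarization drops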
pPAFAH inh = pPAFAH (human) enzyme inhibition; recombinant pPAFAH, FP-rhodamine probe fluorescence polarization; inhibition, % at 3.39 µM; actives 1.5% (n = 330,000); AID 463082;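 active = inhibition above the mean inhibition across the screen plus 3 SD, cut at about 25% in these data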;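 also: inhibitors block binding of the rhodamine activity-based probe so polarization drops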
PAFAH1B2 inh = inhibitors of human PAFAH1B2. P68402. recombinant PAFAH1B2, FP-rhodamine activity probe, fluorescence polarization. inhibition, % at 3.39 µM. actives 1.2% (n = 340,000);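 active = inhibition above the mean of all tested compounds plus 3 SD, cut at about 24% in these data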
pPAFAH confirm = pPAFAH (human) inhibition, confirmed | shares compounds with pPAFAH inh | recombinant pPAFAH, FP-Rh probe fluorescence polarization | inhibition, % at 3.39 µM | actives 72% (n = 2,300);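 active = mean inhibition of the triplicate above the hit cutoff set for the earlier primary screen, cut at about 25% in these data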
A number is an active result; - = inactive; . = no result shown.

SMILES	PKA-R2B act	PAFAH1B3 FP inh	PKA-R1A act	PAFAH2 inh	pPAFAH inh	PAFAH1B2 inh	pPAFAH confirm
Cc1c(C(=O)NC2CCN(Cc3ccccc3)C2)oc2c(Cl)cccc12 (configuration not stated)	-	-	-	-	-	-	.
Cc1cccc(C)c1NC(=O)CN(C)C(=O)c1ccc(OCc2ccccc2)cc1	-	.	-	.	.	.	.
Cc1ccc(NC(=O)c2cc3c(=O)oc4ccc(C)cc4c3s2)nc1	.	.	.	.	66	.	-
CC(=O)N1CCN(c2ccc(Nc3ncnc4c3oc3ccccc34)cc2)CC1	-	-	-	-	69.3	-	67.0
COc1ccc(N2CC(C(=O)N(C)CC(=O)Nc3ccc(Cl)c(C(F)(F)F)c3)CC2=O)c(OC)c1 (configuration not stated)	-	-	-	-	-	-	.
N#Cc1c(NCCCO)nc(-c2ccccc2)c2c1CCCC2	-	-	-	-	36	-	-
Cc1ccc(NC(=O)CSc2nnc(NC3CC3)s2)cc1S(=O)(=O)N1CCOCC1	-	.	-	.	.	.	.
Cc1ccc(N2CCN(C(=O)c3cc(-c4ccc(F)cc4)[nH]c3C)CC2C)cc1 (configuration not stated)	-	-	-	-	.	-	.
CC(NCC(=O)NC(=O)NC1CCCC1)c1ccc(Cl)cc1Cl (configuration not stated)	-	-	-	-	58	-	-
Cc1ccc(OCC(=O)N/N=C/C=C/c2ccco2)cc1	-	-	-	-	51	-	-
O=c1cc(-c2ccc(O)cc2)oc2c(O)c(O)c(O)c(O)c12	-	52	-	69	37	26	72
O=C(Nc1ccc(-c2csc(Nc3ccc(Cl)cc3)n2)cc1)c1cccc(C(F)(F)F)c1	.	.	.	.	44.4	.	-
NC(=NCCc1ccccc1)NS(=O)(=O)c1cccs1	-	-	-	-	-	-	.
O=C(COC(=O)CNC(=O)c1ccccc1)NC12CC3CC(CC(C3)C1)C2	-	.	-	.	.	.	.
CC(C)c1ccccc1NC(=O)CNCCOc1ccccc1F	-	-	-	-	-	-	.
Cc1ccc(-n2nc3c(=O)n(CCCC(=O)NCC(C)c4ccccc4)nc(C)c3c2C)cc1 (configuration not stated)	-	-	-	-	-	-	.
COc1cc(C=NNc2ccc(S(=O)(=O)Nc3ccccc3C(=O)O)cc2[N+](=O)[O-])ccc1O	-	-	-	47.5	62.8	30.5	77.8
CC(C)[C@@H](N)C(=O)NC[C@H]1O[C@@H](n2cnc3c(N)ncnc32)[C@H](O)[C@@H]1O	-	-	-	-	-	-	.
OCc1ccc2c(c1)c(-c1ccc3c(c1)OCCO3)c(-c1ccccc1)n2-c1ccccc1	-	-	-	-	-	-	.
N#CC(c1ccccc1)c1ccc(=O)[nH]n1 (configuration not stated)	-	-	-	-	-	-	.
CN(C)C1CCCCC=CC(=O)NC1 (configuration not stated)	-	.	-	.	.	.	.
S=c1[nH]nc(-c2cc(-c3ccccc3)n[nH]2)n1/N=C/c1ccccc1	-	-	-	-	-	-	.
OCCN1CCN(CCCN2c3ccccc3Sc3ccc(Cl)cc32)CC1	-	-	-	-	39	-	33
CC(C)=CCc1c(O)cc2oc3c(CC=C(C)C)c(O)c(O)c(CC=C(C)C)c3c(=O)c2c1O	-	29.9	-	-	59.4	-	56.4
O=c1c(O)c(-c2cc(O)c(O)c(O)c2)oc2cc(O)cc(O)c12	-	40.9	-	-	66.1	32.4	81.5
SMILES	PKA-R2B act	PAFAH1B3 FP inh	PKA-R1A act	PAFAH2 inh	pPAFAH inh	PAFAH1B2 inh	pPAFAH confirm
CCc1ccc(C2C(C#N)=C(N)Oc3cc(N)ccc32)cc1 (configuration not stated)	-	-	-	-	59.0	-	-
CN(CC(=O)Nc1ccc(Cl)c(C(F)(F)F)c1)C(=O)c1ccccc1SCC(=O)N1CCCC1	-	-	-	-	.	-	.
O=C(N=C1SC2CS(=O)(=O)CC2N1c1ccc(F)c(Cl)c1)C1CCCO1 (configuration not stated)	-	-	-	-	-	-	.
CC(C)(C)c1cc(C(=O)N/N=C/c2ccc(-c3ccccc3[N+](=O)[O-])o2)n[nH]1	-	-	-	-	58.1	-	-
Cc1cc(S(=O)(=O)N2CCCC2)ccc1OCC(=O)Nc1ccc(C(N)=O)cc1	-	-	-	-	50	-	-
CCc1ccccc1NC(=O)CN(c1ccc(OC)cc1OC)S(=O)(=O)c1ccccc1	-	-	-	-	-	-	.
CCn1nc2cc(C(=O)NCCc3cccs3)ccc2c1OC	-	-	-	-	49.7	-	-
